Measured values reported in PubChem BioAssay.
Entries with a potency or affinity are not part of this list. Inconclusive results are not listed. A number with no mark means an inactive call. Active and inactive are the calls of the source.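 How the source made its calls: active means fitted half-maximal concentration for viability loss no higher than twice the top valid dose, in every repeat run; inconclusive means repeat runs disagree, flat partial loss, or poor curve fit; inactive means the rest.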

Assay: cytotoxicity in IOSE-T80 ovarian epithelial cells, dose response, selectivity assay for PAX8 inhibitor project, cell-based, cherry-pick (AID 687032);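 further: cells exposed to compound for 96 h before reading; 0% = neutral control wells and -100% = 2 µM mitoxantrone kill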
Conditions: CellTiterGlo ATP luminescence, 96 h; series mostly up to 35 µM; activity change, negative = viability loss: at the top concentration

| SMILES | activity change, negative = viability loss | outcome |
| --- | --- | --- |
| C[C@@H]1CN([C@@H](C)CO)C(=O)Cc2cc(N(C)C)ccc2O[C@H]1CN(C)Cc1ccc(Oc2ccccc2)cc1 | 16.7% |  |
| C[C@H](CO)N1C[C@H](C)[C@H](CN(C)Cc2ccc3c(c2)OCO3)Oc2ccc(NC(=O)Nc3cccc4ccccc34)cc2C1=O | 15.1% |  |
| COc1ccccc1C#Cc1ccc2c(c1)O[C@H](CN(C)Cc1cccnc1)[C@H](C)CN([C@H](C)CO)S2(=O)=O | -2.95% |  |
| C[C@@H]1CCCCO[C@H](CN(C)Cc2ccc(C(F)(F)F)cc2)[C@H](C)CN([C@H](C)CO)C(=O)c2cc(NS(=O)(=O)c3ccc(F)cc3)ccc2O1 | 7.65% |  |
| CN1c2ccc(-c3ccc(C#N)cc3)cc2[C@@H]2[C@@H](CCN2C(=O)NC2CCCCC2)[C@@H]1CO | 2.7% |  |
| Cc1ccc(S(=O)(=O)Nc2ccc3c(c2)C(=O)N([C@@H](C)CO)C[C@H](C)[C@H](CN(C)Cc2ccc(C(F)(F)F)cc2)OCCCC[C@@H](C)O3)cc1 | 9.12% |  |
| Cc1ccc(S(=O)(=O)N(C)C[C@H]2Oc3ccc(NC(=O)Nc4ccc(C(F)(F)F)cc4)cc3CC(=O)N([C@@H](C)CO)C[C@H]2C)cc1 | 10.9% |  |
| CCCN(C)C[C@H]1OCCCC[C@@H](C)Oc2ccc(NC(=O)c3ccccc3)cc2C(=O)N([C@H](C)CO)C[C@H]1C | 8.78% |  |
| C[C@@H]1CCCCO[C@H](CN(C)Cc2ccc(Cl)c(Cl)c2)[C@@H](C)CN([C@@H](C)CO)C(=O)c2cc(NS(=O)(=O)c3ccc(Cl)cc3)ccc2O1 | 1.31% |  |
| C[C@@H]1CN([C@H](C)CO)C(=O)c2c(c3ccccc3n2C)-c2ccccc2CO[C@H]1CN(C)C(=O)Nc1cccc(C(F)(F)F)c1 | 9.46% |  |
| C[C@@H]1CCCCO[C@H](CN(C)Cc2ccc(Cl)c(Cl)c2)[C@H](C)CN([C@@H](C)CO)C(=O)c2cc(NC(=O)Nc3ccc(F)cc3)ccc2O1 | 6.69% |  |
| C[C@H](CO)N1C[C@H](C)[C@H](CN(C)Cc2ccc(Cl)c(Cl)c2)Oc2c(NS(=O)(=O)c3ccc(Cl)cc3)cccc2C1=O | 18.4% |  |
| Cc1ccc(S(=O)(=O)Nc2ccc3c(c2)C(=O)N([C@H](C)CO)C[C@@H](C)[C@H](CN(C)S(=O)(=O)c2ccc(Cl)cc2)OCCCC[C@H](C)O3)cc1 | 4.89% |  |
| C[C@@H]1CN([C@H](C)CO)C(=O)c2cc(NC(=O)Nc3ccc(C(F)(F)F)cc3)ccc2O[C@@H](C)CCCCO[C@H]1CN(C)C(=O)Nc1ccc(F)cc1 | 22.7% |  |
| Cc1ccc(S(=O)(=O)Nc2ccc3c(c2)C(=O)N([C@@H](C)CO)C[C@H](C)[C@@H](CN(C)C(=O)Nc2ccc(C(F)(F)F)cc2)OCCCC[C@H](C)O3)cc1 | 12.6% |  |
| Cc1cccc(-c2ccc([C@H]3[C@H](CO)N4CCCCN(S(=O)(=O)c5ccccc5C)C[C@@H]34)cc2)c1 | 8.94% |  |
| C[C@@H]1CN([C@H](C)CO)C(=O)c2cc(NC(=O)Nc3ccc(F)cc3)ccc2O[C@@H](C)CCCCO[C@H]1CN(C)Cc1ccc(Cl)c(Cl)c1 | 5.28% |  |
| O=C(Nc1cccc(F)c1)N1CCCCN2[C@@H](CO)[C@@H](c3ccc(-c4ccncc4)cc3)[C@@H]2C1 | 8.74% |  |
| C[C@@H]1CCCCO[C@H](CN(C)C)[C@H](C)CN([C@H](C)CO)C(=O)c2cc(NC(=O)Nc3cccc4ccccc34)ccc2O1 | 9.17% |  |
| C[C@@H]1CN([C@@H](C)CO)C(=O)c2cc(NC(=O)c3ccccc3)ccc2O[C@@H](C)CCCCO[C@H]1CN(C)Cc1ccc(C(F)(F)F)cc1 | -6.62% |  |
| C[C@@H]1CCCCO[C@H](CN(C)Cc2ccc(C(F)(F)F)cc2)[C@@H](C)CN([C@@H](C)CO)C(=O)c2cc(NS(=O)(=O)c3ccccc3)ccc2O1 | 11.1% |  |
| O=C(Nc1ccc(C(F)(F)F)cc1)N1C[C@@H]2N[C@H](C1)C2c1ccc(-c2ccccc2)cc1 (stereo partly specified) |  | inactive |
| O=C(C[C@@H]1CC[C@H]2[C@@H](COC[C@@H](O)CN2Cc2cccc(C(F)(F)F)c2)O1)NCc1ccc(F)cc1 | 12.8% |  |
| C[C@@H]1CN([C@H](C)CO)C(=O)c2cc(NC(=O)Nc3ccc(F)cc3)ccc2O[C@@H](C)CCCCO[C@H]1CN(C)C(=O)Nc1ccc(F)cc1 | 3.2% |  |
| O=S(=O)(c1ccc(F)cc1)N1C[C@H]2[C@@H](c3ccccc31)[C@H](CO)N2Cc1ccccc1Cl | 16.4% |  |
| C[C@@H]1CN([C@@H](C)CO)S(=O)(=O)c2ccc(C#C[C@@H](C)O)cc2O[C@@H]1CN(C)Cc1ccc(-c2ccccc2)cc1 | 4.59% |  |
